Hits are enriched below; roughly 1.5% of the tested compounds scored in any of these assays.
TMEM16A act = activators or potentiators of mouse TMEM16A chloride channel; Q8BHY3; HEK293 TMEM16A/YFP-H148Q/I152L, iodide quench fluorescence; active compounds read low; B-score at 10 µM; 0.3% of 340,000 active;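 active means fluorescence-ratio B-score plate-corrected deviation score at least 3 library SD below zero, with starting fluorescence score within 5 deviations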;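 further: channel opened by trigger with iodide after compound preincubation; score built on the fluorescence ratio of max minus min over baseline; more negative score means more quench and so TMEM16A activation or potentiation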
ABCB6 inh MLPCN = human ABCB6 transporter inhibition | Q9NP58 | 0.19% of 360,000 active | K562-ABCB6 porphyrin accumulation, flow cytometry, 1 h; active compounds read low | fluorescence ratio to DMSO, % at 10 µM;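 active means fluorescence ratio to DMSO below 75%, the collection mean minus 3 SD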;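 further: signal is porphyrin accumulated inside mitochondria; 100% equals median channel fluorescence of DMSO control wells; lower ratio means ABCB6 inhibition with less porphyrin fluorescence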
Target sequence (Q9NP58 whole entry, looked up): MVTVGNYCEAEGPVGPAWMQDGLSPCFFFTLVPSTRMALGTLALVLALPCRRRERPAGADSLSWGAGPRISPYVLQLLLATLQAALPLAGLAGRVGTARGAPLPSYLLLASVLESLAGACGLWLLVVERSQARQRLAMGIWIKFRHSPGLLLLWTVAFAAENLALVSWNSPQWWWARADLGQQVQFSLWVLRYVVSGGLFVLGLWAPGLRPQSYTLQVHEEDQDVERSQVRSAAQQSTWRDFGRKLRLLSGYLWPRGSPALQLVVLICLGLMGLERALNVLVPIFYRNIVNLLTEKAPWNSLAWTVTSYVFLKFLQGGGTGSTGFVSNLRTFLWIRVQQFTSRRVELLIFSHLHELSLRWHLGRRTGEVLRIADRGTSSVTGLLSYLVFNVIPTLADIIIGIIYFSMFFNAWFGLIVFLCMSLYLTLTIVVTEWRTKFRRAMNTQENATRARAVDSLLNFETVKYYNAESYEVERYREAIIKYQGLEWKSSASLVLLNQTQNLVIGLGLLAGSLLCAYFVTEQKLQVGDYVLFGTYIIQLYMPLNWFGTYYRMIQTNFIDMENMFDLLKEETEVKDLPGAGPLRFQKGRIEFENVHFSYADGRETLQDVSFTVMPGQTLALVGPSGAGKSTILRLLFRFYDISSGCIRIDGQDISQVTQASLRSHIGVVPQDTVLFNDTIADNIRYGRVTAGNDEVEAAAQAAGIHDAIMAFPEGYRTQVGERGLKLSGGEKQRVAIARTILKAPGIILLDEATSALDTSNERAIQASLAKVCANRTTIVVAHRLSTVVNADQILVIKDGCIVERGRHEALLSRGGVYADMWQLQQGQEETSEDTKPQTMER
DAGLB inhibitor = blocks human DAGLB lipase activity; HEK293T DAGLB membrane lysate, EnzChek fluorogenic substrate; inhibition, % at 5.17 µM; AID 504411; 0.059% of 340,000 active; Q8NCG7; in the data active means inhibition above about 34%;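 further: 0% = enzyme with vehicle and 100% = wells lacking enzyme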
hiPSC survival = increases survival of single human iPS cells. 0.044% of 360,000 active. survival enhancement, % at 20 µM. AID 602274. hiPSC single-cell survival, ATPlite luminescence; 100% = ROCK inhibitor wells, 0% = DMSO; in the data active means survival enhancement above about 18%;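 further: cells exposed to compounds for 16 hours before the ATP read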
TMEM16A inh = blocks the mouse calcium-activated chloride channel TMEM16A | normalized B-score (activity score, 25-100; higher = stronger inhibition) at 10 µM | Q8BHY3 | 1.2% of 310,000 active | HEK293 TMEM16A/YFP iodide influx fluorescence, ionomycin;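 active means ratio plate-corrected score three or more library SD toward inhibition, starting fluorescence score within five deviations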;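 further: score derived from kinetic fluorescence span divided by baseline fluorescence per well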
TMEM16A reconf = reconfirmed blocker of mouse TMEM16A calcium-activated chloride channel | shares compounds with TMEM16A inh | HEK293 TMEM16A/YFP-H148Q, iodide quench fluorescence; ionomycin added to raise cell calcium | inhibition, % at 10 µM | 39% of 2,300 active;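 active means mean duplicate percent inhibition, scaled so buffer wells are 0 and the reference blocker 100, over three buffer SD above buffer mean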
HEK293 Ca mobil = counter-screen for TMEM16A inhibitors: effect on calcium mobilization; shares compounds with TMEM16A inh; TMEM16A/YFP HEK293, Fluo4 calcium mobilization; calcium response (% of ionomycin), % at 10 µM; 2% of 2,300 active; AID 652231;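 active means duplicate-averaged calcium signal over 20% of the ionomycin maximum, relative to buffer baseline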;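 further: each well's signal is peak minus trough fluorescence divided by its pre-addition baseline; 0% = buffer wells and 100% = ionomycin wells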
Parental YFP cnt = parental YFP-HEK293 iodide quench counter-screen activity; 2,300 tested, under 10 active; AID 652233; ionomycin; shares compounds with TMEM16A inh; YFP ratio F(max-min)/F0 at 10 µM;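 active means yellow fluorescent protein signal ratio exceeding the buffer control mean by over 5 SD of those controls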;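 further: ratio is mean of duplicate wells from kinetic YFP trace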
ClC-1 inh = selectivity of TMEM16A inhibitors: inhibition of rat ClC-1 chloride channel; shares compounds with TMEM16A inh; CHO ClC-1-YFP, iodide influx fluorescence quench; iodide control reads 0, buffer control 100; ratio percent, % at 10 µM; 2,300 tested, under 10 active; AID 652236;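 active means duplicate-mean ratio percent above the mean of iodide-only control wells, which defines zero, plus 5 of their SD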;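 further: higher percent means stronger block of ClC-1 iodide influx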
Numbers without * were called inactive; i = inactive; x = no result given.

SMILES	TMEM16A act	ABCB6 inh MLPCN	DAGLB inhibitor	hiPSC survival	TMEM16A inh	TMEM16A reconf	HEK293 Ca mobil	Parental YFP cnt	ClC-1 inh
COC(=O)c1ccc2nc(-c3ccc(OC)c(OC)c3)c(Cc3cccc(F)c3)n2c1	x	108.0	x	-0.9	x	x	x	x	x
O=C(Nc1cccc2c1CCCC2)c1cc(C2CCCCN2C(=O)CCCc2ccccc2)on1 (stereo unspecified)	x	93.0	x	-2.4	x	x	x	x	x
Nc1nc(SCC(=O)Nc2ccccc2)[nH]c(=O)c1-c1ccccc1	i	103.0	-0.3	1.1	i	x	x	x	x
COc1ccc(OCCC(=O)OCC(=O)NC(=O)NC(C)(C)C)cc1	i	94.0	-3.5	3.3	i	i	i	-1.15	-11.5
CCOc1ccc(OCc2ccc(C(=O)N3CCCC3)o2)cc1	i	99.0	-1.3	1.3	i	x	x	x	x
CCc1nnc2sc(-c3ccc(NC(=O)CSc4ccc(Cl)cc4)cc3)nn12	i	102.0	1.6	3.8	i	i	i	-1.07	-0.5
Cc1csc2ncnc(N3CCN(C(=O)Nc4ccc(OC(F)(F)F)cc4)CC3)c12	i	89.0	-4.6	-0.4	100*	16.5%*	i	-1.48	-11.5
CC1(C)CC(=O)C(CCC(=O)c2ccccc2)C(C)(C)N1 (stereo unspecified)	i	95.0	0.1	3.3	25*	i	i	-1.13	-14.0
CCCn1c2ccccc2c2cnn(CC(=O)NCCCN3CCN(c4ccccc4)CC3)c(=O)c21	i	98.0	-1.6	-0.3	i	x	x	x	x
Cc1cc(NC(=O)c2cc(C(C)C)on2)no1	i	99.0	-0.1	-1.1	25*	i	i	-0.96	-7.0
O=C(CCC(=O)OCC(=O)c1ccc(F)cc1)NC1CCCCC1	i	97.0	1.8	0.1	25*	i	i	-1.08	-13.5
Cc1cccc(C)c1NC(=O)CSc1nnc(-c2ccco2)c(-c2ccco2)n1	i	99.0	3.5	-1.7	i	x	x	x	x
COc1cccc(C2=CC(c3cccc(OC)c3OC)n3nnnc3N2)c1 (stereo unspecified)	i	119.0	-3.7	-0.9	i	x	x	x	x
Cc1ccc(Nc2nc(COC(=O)C3CC3)cs2)cc1	i	101.0	-6.2	0.7	100*	21.0%*	i	-0.835	-7.5
O=S(=O)(NCC(c1ccco1)N1CCc2ccccc2C1)c1ccc(Br)cc1 (stereo unspecified)	i	98.0	-10.0	-0.3	25*	i	i	-0.822	-5.0
COc1cccc(OCCNC(=O)c2cc(OC)c(OC)c(OC)c2)c1	i	91.0	-2.7	0.3	i	x	x	x	x
CCNC(=O)c1cc2c(c(-c3cccc(-c4ccccc4F)c3)n1)[C@H](CCO)N(C(=O)CC)C2	x	102.0	x	-0.4	x	x	x	x	x
Cc1csc(SCC(=O)Nc2nc(-c3ccccc3)cs2)n1	i	191.0	-12.7	2.9	100*	i	i	-1.03	-5.0
Cc1oc2ccc(O)cc2c1C(=O)c1ccc(Br)cc1	i	103.0	-7.9	0.5	i	x	x	x	x
CCC(=O)N1c2ccc(S(=O)(=O)N3CCN(c4ccc([N+](=O)[O-])cc4)CC3)cc2CC1C (stereo unspecified)	i	101.0	0.8	0.1	25*	i	i	-1.23	-17.5
COC(=O)c1[nH]c2cc(OC)c(OC)cc2c1NC(=O)CN1C[C@H]2C[C@@H](C1)c1cccc(=O)n1C2	i	101.0	0.2	3.4	x	x	x	x	x
Cc1ccc(C)c(OCc2cc(C(=O)N3CC[C@H](O)C3)no2)c1	i	100.0	1.0	-0.2	i	x	x	x	x
CCOC(=O)C(=O)N(CC)C1CCS(=O)(=O)C1 (stereo unspecified)	i	101.0	-2.4	0.2	100*	i	i	-1.01	-17.0
C[C@@H]1CC[C@]2(C(=O)O[C@@H]3O[C@H](CO)[C@@H](O)[C@H](O)[C@H]3O)CC[C@]3(C)C(=CCC4[C@@]5(C)CC[C@H](O[C@@H]6OC[C@H](O)[C@H](O[C@@H]7O[C@H](CO)[C@@H](O)[C@H](O)[C@H]7O)[C@H]6O)C(C)(C)C5CC[C@]43C)C2[C@]1(C)O (stereo partly specified)	i	94.0	-0.7	4.4	x	x	x	x	x
COCCN(C(=O)COC(=O)CSc1ccc(Cl)cc1)c1c(N)n(Cc2ccccc2)c(=O)[nH]c1=O	i	84.0	-1.2	-0.4	i	x	x	x	x
SMILES	TMEM16A act	ABCB6 inh MLPCN	DAGLB inhibitor	hiPSC survival	TMEM16A inh	TMEM16A reconf	HEK293 Ca mobil	Parental YFP cnt	ClC-1 inh
O=C(COC(=O)c1cc(S(=O)(=O)N2CCOCC2)ccc1Cl)Nc1ccccc1Cl	i	92.0	-0.3	-0.3	x	x	x	x	x
c1ccc(-c2cc3ccccc3[nH]2)cc1	i	95.0	-0.6	-1.3	i	x	x	x	x
Cc1cn([C@H]2C[C@H](O)[C@@H](/C=C/C(=O)NCCc3ccc(S(N)(=O)=O)cc3)O2)c(=O)[nH]c1=O	x	102.0	x	1.7	x	x	x	x	x
Cc1c(C(=O)Nc2nonc2-c2ccc(F)cc2)oc2ccc(F)cc12	i	102.0	-3.9	1.6	25*	40.0%*	i	-0.882	-15.5
CN(Cc1ccco1)C(=O)c1ccc(S(=O)(=O)N2CCCCCC2)cc1	i	100.0	-1.9	-0.5	x	x	x	x	x
CC(C)CC1(C2CCCC2)NC(=O)NC1=O (stereo unspecified)	i	95.0	0.8	-0.4	x	x	x	x	x
CCOC(=O)c1ccc(NC(=O)c2cc(S(=O)(=O)N3CCOCC3)ccc2O)cc1	i	99.0	-0.7	-3.7	25*	37.0%*	i	-0.865	-16.5
CCCCOC(=O)c1ccc(NC(=O)C(=O)NCc2cccnc2)cc1	i	104.0	-2.0	3.2	25*	i	i	-1.2	-7.0
c1coc(CNc2ncnc3c2oc2ccccc23)c1	i	88.0	-0.8	-1.8	100*	i	i	-1.02	-5.0
CC(=O)c1ccc(NC(=O)Nc2cccc(Cl)c2)cc1	i	93.0	3.1	-3.5	25*	53.5%*	i	-1.13	-27.0
CCCc1ccc(OCc2ccc(C(=O)N3CCCC3)o2)cc1	i	93.0	-3.5	0.6	100*	61.5%*	i	-0.99	-19.0
COc1ccccc1CNS(=O)(=O)c1ccc2c(c1)CC(C)N2C(=O)C1CC1 (stereo unspecified)	i	106.0	-2.5	0.9	i	x	x	x	x
COc1ccc(NC(=O)CN(c2cc(C)cc(C)c2)S(=O)(=O)c2c(C)noc2C)cc1	i	104.0	-4.9	1.6	100*	i	i	-1.14	0.5
Cc1ccc(Nc2nc(C(=O)N3CCC(C(=O)N4CCN(C)CC4)CC3)cs2)cc1	i	95.0	0.5	-0.7	i	x	x	x	x
CC(C)n1ncc2c(C(=O)NCCc3ccc(F)cc3)cc(C3CC3)nc21	i	99.0	-9.2	0.3	x	x	x	x	x

Screening data deposited in PubChem by several laboratories.
